Reference: the supplement of paper PMC8728848
The entries come from a sample that favours the strongest signals as a whole.

Columns and labels:
Test in all cases: glycan array binding signal (z-score within array); higher = stronger binding
Conditions in all cases: glycan notation: IUPAC condensed, linker removed
3dGal(b1-4)Glc = target: 3dGal(b1-4)Glc
Summary of the method: (§1)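 The binding signal is a Z-score computed within each array and averaged over linkers. Arrays of the same protein sequence at different concentrations or buffers were also averaged together. Data originate from 3228 arrays in the Consortium for Functional Glycomics database, kept only where the protein sequence was available.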

[1] = target: Ara(a1-5)Ara(a1-5)Ara(a1-5)Ara(a1-5)Ara(a1-5)Ara(a1-5)Ara
Summary of the method: as §1

[2] = target: Fuc(a1-2)Gal(b1-3)[Fuc(a1-4)]GlcNAc(b1-3)[Fuc(a1-3)[Gal(b1-4)]GlcNAc(b1-6)]Gal(b1-4)Glc
Summary of the method: as §1

[3] = target: Fuc(a1-3)[3dGal(b1-4)]Glc
Summary of the method: as §1

[4] = target: Fuc(a1-3)[Gal(b1-4)]GlcNAc(b1-3)Gal(b1-4)[Fuc(a1-3)]Glc
Summary of the method: as §1

Gal(a1-4)Gal(b1-4)GlcNAc = target: Gal(a1-4)Gal(b1-4)GlcNAc
Summary of the method: as §1

[5] = target: Gal(b1-3)GalNAc(b1-4)Gal(b1-4)Glc
Summary of the method: as §1

Gal(b1-4)GlcNAc(b1-3)Fuc = target: Gal(b1-4)GlcNAc(b1-3)Fuc
Summary of the method: as §1

[6] = target: Gal(b1-4)GlcNAc(b1-3)Gal(b1-4)Glc
Summary of the method: as §1

Gal(b1-6)GalNAc = target: Gal(b1-6)GalNAc
Summary of the method: as §1

GalNAc(b1-4)Gal(b1-4)Glc = target: GalNAc(b1-4)Gal(b1-4)Glc
Summary of the method: as §1

[7] = target: Glc(a1-4)Glc(a1-4)Glc(a1-4)Glc(a1-4)Glc(a1-4)Glc(a1-4)Glc(a1-4)Glc
Summary of the method: as §1

Glc(a1-6)Glc = target: Glc(a1-6)Glc
Summary of the method: as §1

[8] = target: Glc(a1-6)Glc(a1-4)Glc(a1-4)Glc
Summary of the method: as §1

[9] = target: Glc(a1-6)Glc(a1-6)Glc(a1-6)Glc
Summary of the method: as §1

[10] = target: Glc(a1-6)Glc(a1-6)Glc(a1-6)Glc(a1-6)Glc
Summary of the method: as §1

[11] = target: Glc(b1-6)Glc(b1-6)Glc(b1-6)Glc(b1-6)Glc(b1-6)Glc(b1-6)Glc(b1-6)Glc
Summary of the method: as §1

GlcA(b1-3)Gal = target: GlcA(b1-3)Gal
Summary of the method: as §1

[12] = target: GlcA(b1-3)GlcNAc(b1-4)GlcA(b1-3)GlcNAc(b1-4)GlcA(b1-3)GlcNAc(b1-4)GlcA(b1-3)GlcNAc(b1-4)GlcA(b1-3)GlcNAc(b1-4)GlcA(b1-3)GlcNAc(b1-4)GlcA(b1-3)GlcNAc
Summary of the method: as §1

[13] = target: GlcNAc(b1-2)Man(a1-3)[GlcNAc(b1-2)Man(a1-6)]Man
Summary of the method: as §1

[14] = target: GlcNAc(b1-2)[GlcNAc(b1-4)]Man(a1-3)[GlcNAc(b1-2)[GlcNAc(b1-6)]Man(a1-6)]Man(b1-4)GlcNAc(b1-4)GlcNAc
Summary of the method: as §1

GlcNAc(b1-3)Fuc = target: GlcNAc(b1-3)Fuc
Summary of the method: as §1

[15] = target: GlcNAc(b1-3)[GlcNAc(b1-6)]Gal
Summary of the method: as §1

[16] = target: HexA6S(a1-4)GlcNS6S(a1-4)IdoA2S(a1-4)GlcNS6S(a1-4)IdoA2S(a1-4)GlcNS6S(a1-4)IdoA2S(a1-4)GlcNS6S(a1-4)IdoA2S(a1-4)GlcNS6S(a1-4)IdoA2S(a1-4)GlcNS6S(a1-4)IdoA2S(a1-4)GlcNS6S
Summary of the method: as §1

[17] = target: Kdn(a2-3)Gal(b1-3)GalNAc(b1-4)[Kdn(a2-3)]Gal(b1-4)Glc
Summary of the method: as §1

Kdn(a2-6)Gal = target: Kdn(a2-6)Gal
Summary of the method: as §1

[18] = target: Man(a1-3)Man(a1-6)[Man(a1-3)]Man(b1-4)GlcNAc(b1-4)GlcNAc
Summary of the method: as §1

Neu(a2-6)Gal(b1-4)Glc = target: Neu(a2-6)Gal(b1-4)Glc
Summary of the method: as §1

[19] = target: Neu5Ac(a2-3)4dGal(b1-4)[Fuc(a1-3)]GlcNAc(b1-3)Gal
Summary of the method: as §1

[20] = target: Neu5Ac(a2-3)6dGal(b1-4)[Fuc(a1-3)]GlcNAc(b1-3)Gal
Summary of the method: as §1

[21] = target: Neu5Ac(a2-3)Gal(b1-3)GalNAc6S(b1-4)Gal(b1-4)Glc
Summary of the method: as §1

[22] = target: Neu5Ac(a2-3)Gal(b1-3)GlcNAc(b1-3)[Fuc(a1-3)[Gal(b1-4)]GlcNAc(b1-6)]Gal(b1-4)Glc
Summary of the method: as §1

[23] = target: Neu5Ac(a2-3)Gal(b1-3)[Neu5Ac(a2-6)]GalNAc(b1-4)Gal(b1-4)Glc
Summary of the method: as §1

[24] = target: Neu5Ac(a2-3)Gal(b1-4)[Fuc(a1-3)]Glc
Summary of the method: as §1

[25] = target: Neu5Ac(a2-3)[GalNAc(b1-6)]Gal(b1-4)Glc
Summary of the method: as §1

[26] = target: Neu5Ac(a2-6)Gal(b1-4)GlcNAc(b1-3)[Neu5Ac(a2-6)Gal(b1-4)GlcNAc(b1-6)]Gal(b1-4)Glc
Summary of the method: as §1

Neu5Ac(a2-6)Glc6S = target: Neu5Ac(a2-6)Glc6S
Summary of the method: as §1

Neu5Ac(a2-6)GlcNAc6S = target: Neu5Ac(a2-6)GlcNAc6S
Summary of the method: as §1

[27] = target: Xyl(b1-2)[Man(a1-3)][Man(a1-6)]Man(b1-4)GlcNAc(b1-4)[Fuc(a1-3)]GlcNAc
Summary of the method: as §1

B1: HysACBM (Streptococcus pneumoniae), Q54873 (protein)
chain: KNLVENGDFGQTEDGSSPWTGSKAQGWSAWVDQKNSADASTRVIEAKDGAITISSHEKLRAALHRMVPIEAKKKYKLRFKIKTDNKIGIAKVRIIEESGKDKRLWNSATTSGTKDWQTIEADYSPTLDVDKIKLELFYETGTGTVSFKDIELVEVADQLS
glycan array binding signal (z-score) (3dGal(b1-4)Glc): -0.091
glycan array binding signal (z-score) [1]: -0.091
glycan array binding signal (z-score) [2]: 0.584
glycan array binding signal (z-score) [3]: -0.091
glycan array binding signal (z-score) [4]: 0.007
glycan array binding signal (z-score) (Gal(a1-4)Gal(b1-4)GlcNAc): -0.091
glycan array binding signal (z-score) [5]: 0.174
glycan array binding signal (z-score) (Gal(b1-4)GlcNAc(b1-3)Fuc): 0.281
glycan array binding signal (z-score) [6]: -0.091
glycan array binding signal (z-score) (Gal(b1-6)GalNAc): -0.064
glycan array binding signal (z-score) (GalNAc(b1-4)Gal(b1-4)Glc): 0.321
glycan array binding signal (z-score) [7]: 0.776
glycan array binding signal (z-score) (Glc(a1-6)Glc): -0.091
glycan array binding signal (z-score) [8]: -0.059
glycan array binding signal (z-score) [9]: -0.091
glycan array binding signal (z-score) [10]: -0.091
glycan array binding signal (z-score) [11]: -0.091
glycan array binding signal (z-score) (GlcA(b1-3)Gal): 0.267
glycan array binding signal (z-score) [12]: 21.5
glycan array binding signal (z-score) [13]: -0.091
glycan array binding signal (z-score) [14]: 0.264
glycan array binding signal (z-score) (GlcNAc(b1-3)Fuc): -0.05
glycan array binding signal (z-score) [15]: -0.091
glycan array binding signal (z-score) [16]: -0.091
glycan array binding signal (z-score) [17]: -0.091
glycan array binding signal (z-score) (Kdn(a2-6)Gal): -0.091
glycan array binding signal (z-score) [18]: -0.091
glycan array binding signal (z-score) (Neu(a2-6)Gal(b1-4)Glc): 0.823
glycan array binding signal (z-score) [19]: -0.091
glycan array binding signal (z-score) [20]: -0.045
glycan array binding signal (z-score) [21]: -0.091
glycan array binding signal (z-score) [22]: -0.091
glycan array binding signal (z-score) [23]: -0.054
glycan array binding signal (z-score) [24]: -0.091
glycan array binding signal (z-score) [25]: -0.091
glycan array binding signal (z-score) [26]: -0.091
glycan array binding signal (z-score) (Neu5Ac(a2-6)Glc6S): -0.091
glycan array binding signal (z-score) (Neu5Ac(a2-6)GlcNAc6S): -0.091
glycan array binding signal (z-score) [27]: -0.091
